Source: PubChem BioAssay (National Center for Advancing Translational Sciences (NCATS))
VDR inhibitor – vitamin D3 receptor (human) inhibition | actives 0.93% (n = 400,000) | VDR-SRC2-3 peptide fluorescence polarization, 2 h | Potency, µM, usual class: inhibitors | P11473
Target sequence (P11473 whole entry, looked up): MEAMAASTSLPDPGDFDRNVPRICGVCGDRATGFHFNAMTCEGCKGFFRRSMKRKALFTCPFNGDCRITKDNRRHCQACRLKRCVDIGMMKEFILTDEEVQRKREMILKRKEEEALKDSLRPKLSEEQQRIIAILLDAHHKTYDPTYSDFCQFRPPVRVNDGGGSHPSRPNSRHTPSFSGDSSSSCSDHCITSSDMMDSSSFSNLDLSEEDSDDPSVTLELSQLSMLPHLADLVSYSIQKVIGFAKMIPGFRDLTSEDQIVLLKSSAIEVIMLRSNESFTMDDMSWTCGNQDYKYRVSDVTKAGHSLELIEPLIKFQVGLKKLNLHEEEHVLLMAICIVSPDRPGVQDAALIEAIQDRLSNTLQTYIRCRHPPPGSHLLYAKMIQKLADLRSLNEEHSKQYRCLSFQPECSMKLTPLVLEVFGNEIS
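VDR–SRC2-3 interaction, FP format. Cmpds 23 nl via pintool, brief spin, 2 h ambient incubation.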
GLS inh – inhibitors of human glutaminase (GLS) | Potency, µM (highest dose often 45.5 µM), hits mostly inhibitors | actives 0.21% (n = 410,000) | GLS enzymatic activity, qHTS titration | AID 624170 | O94925
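Assay buffer: 45 mM KH2PO4 pH 8.2, 0.02% Tween-20. hKGA acts on L-glutamine (1 mM solution added); product glutamate is reported by an oxidase/peroxidase Amplex Red coupling, with fluorescence taken at baseline and 30 min.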
PI4K2A inh – blocks human PI4K2A kinase activity; purified PI4K2A, ADP-Glo luminescence, 1 h; stronger effect = lower value; activity change, negative = inhibition, % at 76.9 µM; actives 0.13% (n = 420,000); in the data active means activity change below about -50%; inconclusive means mostly about -30% to -49%
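Compounds are screened against recombinant PI4K2A using PI as substrate and ATP, the latter dispensed at 300 microM. Reactions run one hour at ambient temperature before ADP-Glo detection; full inhibition defined by wells lacking enzyme.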
KAT2A inh – blocks human GCN5L2 histone acetyltransferase; Q92830; GCN5L2 HAT assay, ThioGlo1 CoA-SH fluorescence; Potency, µM (highest dose often 58.9 µM), actives largely listed as inhibitors; actives 0.21% (n = 390,000)
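Preincubate 20nM GCN5L2 with compound 15 min, RT → add 50uM ThioGlo1 + 75uM H3(1-25) + 70uM acetyl-CoA → read fluorescence 0 and 20 min. Primary qHTS; fluorescent artifacts likely.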
PLK1 PBD block – blocks phosphopeptide binding to human PLK1 polo-box domain; P53350; Plk1 PBD binding of FITC phosphopeptide, fluorescence polarization; Potency, µM, actives largely listed as inhibitors; actives 2.8% (n = 360,000); further: series mostly up to about 57 µM; nearly all actives have a fitted effect of over 65% in size
Numbers stand for hits; – = inactive; ? = inconclusive; · = no result shown. An excerpt weighted towards active compounds, which were near 3.1% of everything screened. Unless noted, the call rests on the fitted dose curve; in most records, active means well fitted curve in the direction sought with a large enough effect; inconclusive means small, poorly fitted or top-dose-only effect, or another doubt; inactive means no such curve, though single readings can be large; an effect the other way counts as inactive or inconclusive.

SMILES	VDR inhibitor	GLS inh	PI4K2A inh	KAT2A inh	PLK1 PBD block
COc1ccccc1N1CCN(N=Cc2ccccc2Br)CC1	·	·	–	·	·
COC1=C(Nc2ccc(C)cc2)C(=O)c2ccccc2C1=O	?	–	–	–	–
N#Cc1c(-c2ccncc2)c2c([nH]c1=S)CCCC2	–	–	–	?	27µM
COc1cccc(CNCCNC(=O)c2ccco2)c1OC	–	–	–	–	19µM
COc1cc(-c2nc(=S)[nH][nH]2)cc(OC)c1OC	50.1µM	–	–	?	–
CN(C)c1ccc(C=c2c3cc(O)ccc3n3c2cc(-c2ccccc2)[n+]3C)cc1	–	–	?	·	?
O=C(Nc1nc(-c2ccc(F)cc2)cs1)c1cccnc1	–	–	–	–	–
CC(=O)Nc1ccc(C2Nc3c(C)cc(C)cc3-c3cc(C)nn32)cc1 (stereo unspecified)	–	–	–	–	·
COc1cccc2sc(Nc3nnc(-c4ccccc4Cl)o3)nc12	–	–	–	–	–
C=CCOC(=O)C(=O)/C=C/c1c(C)n(C)n(-c2ccccc2)c1=O	–	–	–	–	–
COc1ccc(CC(=O)Nc2nc3ccccc3s2)cc1S(=O)(=O)N1CCOCC1	?	–	–	–	21µM
CCCn1c(=O)c2sccc2n2c(CCCC(=O)NCCc3ccc(Cl)cc3)nnc12	–	–	–	–	·
N#C/C(=N\Nc1ccccc1)C(N)=S	–	11.2µM	–	?	–
CCOC(=O)c1c(N2C(=O)CC(Sc3ccccc3C(=O)O)C2=O)sc2c1CCCC2 (stereo unspecified)	–	–	–	–	–
Cc1[nH][nH]c(=O)c1C(c1ccc(F)cc1)c1c(C)[nH][nH]c1=O	–	–	–	–	?
C=C1C(=O)[C@]23C[C@H]1CC[C@H]2[C@]1(C)[C@@H](OC(C)=O)CC[C@@](C)(C(=O)OC)[C@H]1C[C@@H]3OC(C)=O	·	–	–	·	?
Cc1c[nH]c2cccc(-c3ccc4c(c3)OCO4)c12	·	·	–	·	·
COc1ccc(S(=O)(=O)N2CCCC(C(=O)NCCC(C)C)C2)cc1 (stereo unspecified)	–	–	–	–	23.8µM
Cc1ccc(S(=O)(=O)C[C@@H]2OC[C@H](C(C)C)N2S(=O)(=O)c2ccc(C)cc2)cc1	·	·	–	·	–
COc1ccc(CC(=O)Nc2nc(C)cs2)cc1S(=O)(=O)N1CCOCC1	–	–	–	–	–
CCOc1ccc(-n2c(SCC(=O)Nc3ccc(S(=O)(=O)Nc4nccs4)cc3)nnc2-c2ccco2)cc1	·	·	–	·	·
Cc1ccc(S(=O)c2ccc(NC(=O)C3CC3)cc2C#N)cc1 (stereo unspecified)	71µM	?	–	–	11µM
Cc1ccc(NS(=O)(=O)c2cccs2)nc1	–	–	–	–	–
CC1CCCC(NC(=O)CCS(=O)(=O)c2cc3c(cc2Cl)NC(=O)CO3)C1C (stereo unspecified)	–	–	–	–	27µM
Oc1cccc(-c2nc3ccccc3s2)c1	–	–	?	–	–
SMILES	VDR inhibitor	GLS inh	PI4K2A inh	KAT2A inh	PLK1 PBD block
CC(C)CN1C(=O)C[C@@]2(C(=O)N(C)c3ccc(NC(=O)c4cc(F)ccc4F)cc32)C1c1ccccc1 (stereo partly specified)	·	·	–	·	·
CCOc1cccc(-c2c(C(=O)N/N=C/c3ccoc3)nnn2-c2nonc2N)c1	?	?	–	–	29.9µM
O=C1NC2CCCCN2C12CCN(CCCN1c3ccccc3CCc3ccc(Cl)cc31)CC2 (stereo unspecified)	·	–	–	·	·
Oc1c(Br)cc(/C=N/n2c(-c3ccccc3)n[nH]c2=S)c(O)c1Br	?	–	–	–	6.7µM
CC(=O)N1CCN(c2ccc(NCc3ccc(-c4ccc(Br)cc4)o3)cc2)CC1	79µM	–	–	–	·
Cc1ccnc(N=O)c1	–	–	–	–	11µM
COc1ccc(-c2nn(C)c3sc(C(=O)NCc4ccco4)cc23)cc1OC	–	–	–	–	26.7µM
CC1CCC2(CCC(=O)N2CCCO)CC1 (stereo unspecified)	·	·	–	·	·
CC1=NN(c2ccccc2)C(=O)/C1=C\c1cc(C)n(-c2ccccc2)c1C	–	–	–	–	–
Cc1ccc(C(=O)NCC(=O)OCC(=O)c2ccc3ccccc3c2)cc1	–	·	·	·	·
COc1cccc(N2CCN(C(=O)C3CCC(CNS(=O)(=O)c4ccc(Br)s4)CC3)CC2)c1 (stereo unspecified)	–	–	–	–	·
CCOc1cc(C(c2c(O)nc(SC)[nH]c2=O)c2c(O)nc(SC)[nH]c2=O)ccc1O	?	?	–	·	12µM
Cn1c(=O)[nH]c(=O)c2c1[nH]c(=S)n2CCCc1ccccc1	40µM	?	–	16µM	30µM
S=C(Nc1ccccc1Cl)OCCN1CCCC12CCC(c1ccccc1)CC2 (stereo unspecified)	·	·	–	·	·
Cc1ccc(/C(=C\CN2CCCC2)c2cccc(/C=C/C(=O)O)n2)cc1	·	–	·	·	·
CC1=CC(=O)C=C(C)C1=NOC(=O)c1cccc([N+](=O)[O-])c1	–	–	–	–	9.5µM
COc1ccc(NS(=O)(=O)c2ccc(C)cc2)c([N+](=O)[O-])c1	?	–	–	–	27µM
COC(=O)[C@]12C[C@H](CC(=O)NCC34CC5CC(CC(C5)C3)C4)C(=O)N(Cc3ccco3)C1=C[C@H](C1CCCC1)O[C@@H]2C	·	·	–	·	·
Cc1nnc(SCC(=O)Nc2cc(S(=O)(=O)N3CCOCC3)ccc2C)s1	–	–	–	–	–
COc1ccc(N/C(C)=C/C(=S)Nc2ccccc2)cc1	–	13µM	–	–	–
Cc1c(Br)c(O)c(Br)c(O)c1/C=N/n1c(-c2ccccc2)n[nH]c1=S	?	?	–	–	3µM
Cc1ccc(S(=O)(=O)N2CC(O)C[C@H]2C(=O)OCC(=O)c2ccccc2)cc1 (stereo partly specified)	–	–	–	–	–
CCOC(=O)c1sc(=S)n(-c2ccc3c(c2)OCO3)c1N	?	–	–	?	13µM
CN(C(=O)NC(=O)C1=C(N2CCOCC2)/C(=C/c2ccccc2)CC1)S(C)(=O)=O	–	–	–	–	–
C=CCOc1ccc(C=CC(=O)c2c(O)c(OC)c(OC)c(OC)c2OC)cc1	44.7µM	–	–	·	–
Clc1ccc(Cn2nc(-c3ccccc3)nc2-c2ccccc2)cc1	–	–	–	–	24µM
O=C(O)c1cc(O)c2c(c1)[C@H]([C@H]1c3cc(C(=O)O)cc(O)c3C(=O)c3c(O[C@@H]4OC(CO)C(O)C(O)C4O)cccc31)c1cccc(O[C@@H]3OC(CO)C(O)C(O)C3O)c1C2=O (stereo partly specified)	40µM	–	·	1.8µM	·
O=C(Cc1ccc(NC(=O)N2CCCCc3ccccc32)cc1)Nc1ccccc1Br	–	–	–	–	·
COc1ccccc1NS(=O)(=O)c1c(C)[nH]c(C)c1C(=O)N1CCCC1	–	–	–	–	–
